Assay outcomes deposited in PubChem BioAssay by The Scripps Research Institute Molecular Screening Center.
Most compounds without a hit are left out; they make up all but 1.8% or so of the library.
PAD4 inh = human PAD4 inhibitors, primary screen, biochemical, fluorescence polarization, 1536-well format. 330,000 compounds, 0.41% hits. Protein-arginine deiminase type-4 (Homo sapiens), Q9UM07. recombinant PAD4, RCA probe fluorescence polarization. inhibition, % at 6.36 µM;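 active = percent inhibition above a cutoff equal to the mean of all tested compounds plus 3 SD, cut at about 15% in these data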;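 note: 0% = PAD4 with RCA probe and DMSO and 100% = probe without PAD4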
LYPLA1 inh = LYPLA1 inhibitors, primary screen, counter-screen for PME1 inhibitor project, biochemical, fluorescence polarization, FP-Rh probe ABPP. Acyl-protein thioesterase 1 (Homo sapiens), O75608. recombinant LYPLA1. inhibition, % at 5.9 µM. 320,000 compounds, 0.16% hits. AID 2174, 2009;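 active = inhibition above the mean of all tested compounds plus 3 SD, set per campaign, cut at about 14% in these data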;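 note: inhibitors block serine hydrolase probe labeling of LYPLA1 so polarization falls; 0% = enzyme with DMSO and 100% = wells lacking LYPLA1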
Target sequence (O75608 whole entry, looked up): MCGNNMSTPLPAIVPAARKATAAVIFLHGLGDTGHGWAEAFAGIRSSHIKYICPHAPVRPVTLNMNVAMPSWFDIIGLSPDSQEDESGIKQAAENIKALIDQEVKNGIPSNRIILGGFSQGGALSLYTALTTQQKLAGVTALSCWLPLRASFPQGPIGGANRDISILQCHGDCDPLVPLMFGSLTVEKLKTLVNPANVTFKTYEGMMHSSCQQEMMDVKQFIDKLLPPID
Fam108B counter = mouse Fam108B serine hydrolase inhibitors, primary screen, counter-screen for RBBP9 inhibitor project, biochemical, fluorescence polarization. recombinant Fam108B, FP-Rh probe fluorescence polarization. inhibition, % at 9.51 µM. 300,000 compounds, 0.33% hits. AID 1947, 2009;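 active = inhibition above the screen mean inhibition plus 3 SD, computed separately per campaign, cut at about 18% in these data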;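 note: inhibitors lower polarization as less probe binds the enzyme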
GSTO1 counter = inhibitors of recombinant GSTO1, primary screen, counter-screen for RBBP9 inhibitor project, biochemical, fluorescence polarization | Glutathione S-transferase omega-1 (Homo sapiens), P78417 | activity-based probe fluorescence polarization | inhibition, % at 5.96 µM | 300,000 compounds, 1.1% hits;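 active = inhibition above the campaign mean inhibition plus 3 SD, cut at about 35% in these data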;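 note: 0% = GSTO1-1 with DMSO and 100% = wells lacking GSTO1-1 enzyme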
LYPLA2 counter = LYPLA2 inhibitors, primary screen, counter-screen for PME1 inhibitor project, biochemical, fluorescence polarization, FP-Rh probe ABPP; AID 2177, 2009; 320,000 compounds, 0.38% hits; inhibition, % at 5.9 µM; recombinant LYPLA2;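 active = inhibition above the screen-wide mean plus 3 SD, limit set per campaign, cut at about 26% in these data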;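 note: 0% = LYPLA2 with DMSO and 100% = wells lacking LYPLA2 enzyme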
Target sequence (O95372 whole entry, looked up): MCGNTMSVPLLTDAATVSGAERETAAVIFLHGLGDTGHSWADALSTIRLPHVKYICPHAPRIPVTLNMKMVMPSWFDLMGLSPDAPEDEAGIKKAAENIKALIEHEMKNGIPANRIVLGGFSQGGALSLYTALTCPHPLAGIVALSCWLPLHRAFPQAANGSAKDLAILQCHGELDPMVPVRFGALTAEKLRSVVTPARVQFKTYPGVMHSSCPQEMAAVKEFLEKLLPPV
PME-1 primary = PME-1 inhibitors via competitive probe labeling, primary screen, biochemical, fluorescence polarization, FP-Rh probe, HTS; inhibition, % at 5.9 µM; Protein phosphatase methylesterase 1 (Homo sapiens), Q9Y570; 320,000 compounds, 0.53% hits; AID 2130, 2009; recombinant PME-1;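 active = inhibition above the campaign mean of all compounds plus 3 SD, cut at about 26% in these data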;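 note: competitive labeling of PME-1 active site by serine hydrolase directed probe; 0% = PME-1 with DMSO and 100% = wells lacking PME-1 enzyme; inhibitors block probe labeling so polarization falls and inhibition rises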
PAD4 FP conf = human PAD4 inhibitors, confirmation, biochemical, fluorescence polarization | shares compounds with PAD4 inh | recombinant PAD4, RCA probe fluorescence polarization | inhibition, % at 6.36 µM | 1,200 compounds, 28% hits;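 active = mean inhibition across replicates above the hit cutoff set by the earlier primary screen, cut at about 15% in these data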;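 note: inhibitors block active-site labeling by the probe so polarization falls; 0% = PAD4 with probe and DMSO and 100% = probe without PAD4 enzyme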
* hit, by the source's call; x = no result given.

SMILES | PAD4 inh | LYPLA1 inh | Fam108B counter | GSTO1 counter | LYPLA2 counter | PME-1 primary | PAD4 FP conf
Fc1ccc(Cn2c(SCc3ccc(F)c(C(F)(F)F)c3)nnc2C(F)(F)F)cc1 | 23* | -3 | 7 | 6 | 2 | -1 | -3
COc1ccc(N2C(=O)CSC23C(=O)N2CCCc4cccc3c42)cc1 (stereo not drawn) | 22* | 0 | -1 | 2 | 3 | -4 | 21*
COc1ccc(C(=O)NOCc2ccccc2)cc1 | -4 | -4 | 5 | 6 | -1 | -5 | x
CCN(CC)C(=O)C1CCCN(C(=O)c2cc(COc3cccc(OC)c3)on2)C1 (stereo not drawn) | -3 | 5 | 4 | 4 | 4 | 7 | x
COc1cc2c(cc1OC)C(C)N(C(=O)CCc1c[nH]c3ccccc13)CC2 (stereo not drawn) | 1 | 0 | -5 | 10 | 4 | 5 | x
O=Cc1ccc(O)c(O)c1 | 3 | -1 | -5 | 4 | -2 | -2 | x
O=C(O)CCC(=O)Nc1ccc(SSc2ccc(NC(=O)CCC(=O)O)cc2)cc1 | 56* | -3 | -9 | 18 | -8 | -5 | 50*
CN=C(Nc1cc(C)nn1CCC#N)c1ccccc1 | -2 | 0 | 0 | 0 | -2 | -1 | x
COc1ccc(C(=O)NNC(=O)c2ccc(C)cc2)cc1S(=O)(=O)N1CCCC1 | -6 | 1 | 3 | 3 | -1 | -3 | x
CC1CCCC(NC(=O)C2CCN(S(=O)(=O)c3cccc4nonc34)CC2)C1C (stereo not drawn) | -2 | -5 | -1 | 12 | 4 | 7 | x
COc1ccc(C(=O)OCC(=O)c2ccc(CNC(C)=O)s2)cc1 | -1 | 2 | x | x | 5 | 1 | x
CC(=O)C1=C(O)C(=O)N(CC(=O)O)C1c1ccccc1Cl (stereo not drawn) | 20* | 1 | 0 | 1 | -3 | 0 | 4
Oc1ccc(C=Nc2cccc3ncccc23)c(O)c1 | 16* | 2 | 1 | 15 | 4 | 4 | 5
CCc1cc(=O)oc2cc(OC(=O)c3ccco3)ccc12 | 1 | -1 | 3 | 6 | -4 | 2 | x
CC(=O)Nc1ccc(NC(=O)c2ccc(N(C)S(=O)(=O)c3ccc(C)cc3)cc2)cc1 | 1 | -1 | 3 | -1 | -1 | 2 | x
C(=Nc1ccc(Nc2ccccc2)cc1)c1ccc2ccccc2c1 | 24* | 1 | 2 | 34 | 7 | 1 | 3
COc1cc(NC(=O)c2cc(C)nc3ccccc23)cc(OC)c1OC | 29* | -2 | 1 | 10 | 1 | 4 | 5
CCc1nnc(N/N=C/c2cccs2)n1N | 34* | 1 | 1 | 17 | -5 | -1 | -6
COc1ccc(C(=O)Nc2ccc(OCC(=O)N3CCOCC3)cc2)c(OC)c1OC | -1 | -2 | 5 | 15 | -2 | 2 | x
c1cc(CNc2ccc(N3CCOCC3)cc2)ccn1 | 25* | -3 | -1 | 18 | 4 | 6 | 4
CCOc1cc(CNc2ccc(N3CCCCC3)cc2)cc(Br)c1OCC(=O)NC(C)(C)C | 3 | -8 | -2 | 33 | -3 | -1 | x
Cc1cccc(CN2CCN(c3nc4nonc4nc3NC3CC3)CC2)c1 | 28* | 3 | 0 | 2 | -1 | -3 | 6
COC(=O)C(F)(Sc1c(C)n(C)n(-c2ccccc2)c1=O)C(F)(F)F (stereo not drawn) | 48* | 2 | 0 | 2 | -2 | 1 | 34*
CN(C)c1ccc(NC(=S)c2ccc3ccccc3n2)cc1 | 38* | -6 | 8 | 30 | -2 | 4 | 6
CCOc1ccc(NC(=O)CN(C)C(=O)CC2CC3CCC2C3)cc1OCC (stereo not drawn) | 45* | 7 | 1 | 4 | 10 | -1 | 4
SMILES | PAD4 inh | LYPLA1 inh | Fam108B counter | GSTO1 counter | LYPLA2 counter | PME-1 primary | PAD4 FP conf
Cc1cc(C)cc(N2C(=O)CC(Sc3ncn[nH]3)C2=O)c1 (stereo not drawn) | -3 | -2 | 2 | 1 | -2 | -1 | x
CN(C)Cc1c(O)ccc2c3c(c(=O)oc12)CCCCC3 | 2 | -3 | 3 | 3 | -2 | 0 | x
Cc1[nH]n(-c2ccccc2)c(=O)c1N=Nc1nccs1 | -1 | 2 | 3 | 15 | 8 | 2 | x
COC(=O)c1c(NC(=O)c2ccco2)sc(C(=O)N(C)C)c1C | 19* | -3 | 0 | 11 | -12 | -8 | 16*
Cc1ccc(C(=O)NCC(=O)OCC(=O)NC2CCS(=O)(=O)C2)cc1C (stereo not drawn) | 35* | 2 | 6 | 0 | 6 | -3 | 4
O=c1[nH]nc(-c2ccc(OCc3ccc(Cl)cc3Cl)cc2)o1 | 89* | 2 | -1 | 11 | -4 | -3 | -2
O=C(Cc1ccccc1F)Nc1cccc(S(=O)(=O)N2CCOCC2)c1 | -4 | x | x | x | x | x | x
O=C(O)CCN1C(=O)C2C3CC(C2C1=O)C1C(c2ccccc2)c2sc(=O)[nH]c2SC31 (stereo not drawn) | 17* | 3 | -1 | 3 | 3 | -1 | -5
CC(=O)Nc1ccc(S(=O)(=O)N2CCN(c3ncccn3)CC2)cc1 | -2 | 2 | 4 | -6 | 3 | -1 | x
COc1ccc(/C=C\C(=O)O[C@@H]2C(O)C(O[C@@H]3OC(C)[C@H](O[C@@H]4OCC(O[C@H]5O[C@H](CO)[C@@H](O)C(O)C5O)C(O)C4O)C(O)C3O)[C@H](OC(=O)[C@]34CCC(C)(C)C[C@@H]3C3=CCC5[C@@]6(C)CC(O)C(O[C@@H]7OC(CO)C(O)[C@H](O)[C@H]7O)[C@@](C)(C(=O)O)C6CC[C@@]5(C)[C@]3(CO)CC4)O[C@H]2C)cc1 (stereo partly drawn) | -7 | x | x | x | x | x | x
Cc1cc2nc3n(c2cc1C)CC1CC(C(=O)NCc2ccco2)N(C)C31 (stereo not drawn) | -2 | -6 | -12 | -19 | -10 | -5 | x
O=C(Nc1nnc(-c2ccc(F)cc2)o1)c1ccc(S(=O)(=O)N2CCOCC2)cc1 | 0 | 1 | 3 | 3 | 2 | -1 | x
O=C(Oc1ccc(-c2cnc3ccccc3n2)cc1)c1ccco1 | 36* | 1 | 4 | 1 | 0 | -4 | 35*
Cc1ccc(/C=N/Nc2ccc(C(=O)O)cc2)o1 | 1 | 2 | 2 | 11 | -1 | -4 | x
CN(C)c1cccc(O)c1 | 22* | 1 | x | x | 7 | -6 | 2
O=C(Nc1ccccc1Cl)c1c(F)c(F)c(F)c(F)c1F | -1 | 2 | 5 | -4 | -2 | 0 | x
